Screens: PubChem BioAssay, The Scripps Research Institute Molecular Screening Center
An excerpt weighted towards active compounds, which were near 3.2% of everything screened.
bovine MsrA act: bovine methionine sulfoxide reductase A activation; purified bovine MsrA, absorbance read-out; activation, % at 10.6 µM; 360,000 tested, 0.3% active; AID 602163; in the data active means activation above about 7.5%;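 further: 0% = vehicle and 100% = reference activator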
PG9 binder: small molecules binding HIV-1 gp120 antibody PG9 | TR-FRET gp120-PG9 antibody binding | inhibition, % at 6.7 µM | 360,000 tested, 0.43% active; in the data active means inhibition above about 8.5%
HGIII-sPLA2 inh: Blocks human group III sPLA2 activity | Q9NZ20 | QFRET BODIPY PC-A2 liposome hydrolysis, fluorescence | inhibition, % at 12.2 µM | 370,000 tested, 0.56% active | AID 743126;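 active means inhibition above mean plus 3 SD of compounds lying within the high and low control bounds, cut at about 19% in these data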;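 further: 0% = median of test compound wells and 100% = no enzyme DMSO wells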
Target sequence (Q9NZ20 whole entry, looked up): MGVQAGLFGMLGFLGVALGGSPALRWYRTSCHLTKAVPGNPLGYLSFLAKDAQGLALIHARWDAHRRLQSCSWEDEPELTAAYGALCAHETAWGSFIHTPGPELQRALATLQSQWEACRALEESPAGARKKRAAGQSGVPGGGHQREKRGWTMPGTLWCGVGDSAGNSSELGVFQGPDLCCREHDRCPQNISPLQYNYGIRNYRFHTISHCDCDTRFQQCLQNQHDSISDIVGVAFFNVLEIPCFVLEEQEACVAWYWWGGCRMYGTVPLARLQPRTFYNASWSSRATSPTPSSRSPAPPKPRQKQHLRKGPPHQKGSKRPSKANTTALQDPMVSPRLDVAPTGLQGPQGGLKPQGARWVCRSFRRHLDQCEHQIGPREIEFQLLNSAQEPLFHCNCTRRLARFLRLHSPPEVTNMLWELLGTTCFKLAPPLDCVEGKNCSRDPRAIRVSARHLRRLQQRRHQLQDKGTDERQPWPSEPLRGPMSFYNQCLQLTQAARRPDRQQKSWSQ
rCAG RNA binder: r(CAG) repeat RNA binding | TO-PRO-1 dye displacement fluorescence | inhibition, % at 3 µM | 370,000 tested, 1.3% active;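 active means inhibition above the plate cutoff, the mean of all test compounds on that plate plus 3 SD, cut at about 35% in these data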;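 further: 0% = DMSO alone and 100% = 100 µM mitoxantrone as full dye displacement; higher means more dye released from RNA so lower well fluorescence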
MsrA inhibitor: inhibits bovine methionine sulfoxide reductase A; purified bovine MsrA, absorbance read-out; inhibition, % at 15.5 µM; 360,000 tested, 0.75% active; AID 651718;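 further: 0% = vehicle wells with enzyme and 100% = reference inhibitor wells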
MsrA act confirm: bovine methionine sulfoxide reductase A activation confirmed; 1,000 tested, 12% active; activation, % at 10.6 µM; purified bovine MsrA, absorbance read-out; shares compounds with bovine MsrA act; in the data active means activation above about 4%;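 further: enzyme coupled to thioredoxin and thioredoxin reductase with NADPH; 0% = vehicle wells and 100% = reference activator wells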
PG9 bind confirm: PG9 antibody binding, confirmed; shares compounds with PG9 binder; TR-FRET PG9 antibody binding, biochemical; inhibition, % at 6.7 µM; 1,500 tested, 90% active; in the data active means inhibition above about 9%
PGV04 Ab binding: PGV04 control antibody binding, counter-screen; shares compounds with PG9 binder; TR-FRET PGV04 antibody-gp120 binding, biochemical; inhibition, % at 6.7 µM; 1,500 tested, 95% active; AID 651604; in the data active means inhibition above about 9.5%
MsrA conf: confirmation of bovine MsrA inhibitors | inhibition, % at 15.5 µM | purified bovine MsrA, absorbance read-out | AID 651822 | shares compounds with MsrA inhibitor | 2,300 tested, 41% active;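 further: coupled to thioredoxin reductase with NADPH and selenocystamine and DMSO as substrate; 0% = vehicle only and 100% = full effect of reference inhibitor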
rCAG binder conf: r(CAG) RNA repeat binding, confirmation; TO-PRO-1 dye displacement fluorescence; inhibition, % at 3 µM; AID 652065; 4,300 tested, 70% active; shares compounds with rCAG RNA binder;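 active means inhibition above a per-plate cutoff, the mean inhibition of sample wells plus 3 SD, cut at about 35% in these data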;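 further: loss of TO-PRO-1 fluorescence as compound displaces dye from 1x1 AA loop RNA; 0% = DMSO only wells and 100% = 100 µM mitoxantrone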
DNA CAG counter: counter-screen for rCAG RNA binders: DNA CAG dye complex inhibitors. shares compounds with rCAG RNA binder. d(CAG) DNA oligo TO-PRO-1 dye displacement, fluorescence. inhibition, % at 3 µM. 4,300 tested, 94% active. AID 652068;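 active means inhibition above its plate's cutoff, the mean test-well inhibition plus 3 SD, cut at about 4.8% in these data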;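 further: 0% = DNA dye mix with DMSO and 100% = 100 µM mitoxantrone; hits displace the dye from DNA and so lower well fluorescence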
hGIII sPLA2 conf: human GIII-sPLA2 inhibition, confirmation; 2,000 tested, 34% active; inhibition, % at 12.2 µM; AID 743280; recombinant hGIII-sPLA2, BODIPY PC-A2 QFRET fluorescence; shares compounds with HGIII-sPLA2 inh;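 active means mean inhibition across triplicates above the hit cutoff set in the earlier primary screen, cut at about 19% in these data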;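 further: 0% = enzyme with DMSO and 100% = DMSO wells lacking enzyme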
535nm interf: 535nm fluorescence interference, HGIII-sPLA2 counter-screen | shares compounds with HGIII-sPLA2 inh | BODIPY FL product fluorescence interference, QFRET | inhibition, % at 12.2 µM | 2,000 tested, 8.5% active | AID 743282;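 active means average inhibition above the solvent-only control mean plus 3 SD, cut at about 6% in these data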;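 further: 0% = DMSO with substrate plus product and 100% = DMSO with substrate alone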
* = called active by the depositor; . = not tested or not shown; ! = not confirmed by another sample. Unless noted, no stated cut-off is given here; in the data, active means inhibition above about 4.5%; inactive means the rest.

SMILES	bovine MsrA act	PG9 binder	HGIII-sPLA2 inh	rCAG RNA binder	MsrA inhibitor	MsrA act confirm	others
O=[N+]([O-])c1ccc(-[n+]2nc(-c3ccccc3)nn2-c2ccccc2)cc1	7.8*	-4	-7	-3	26*	4.8*	MsrA conf=25*
COC(=O)c1sccc1NC(=O)CSc1ccccc1NS(=O)(=O)c1ccccc1Cl	8.3*	-1	-56	36*	1	-5	rCAG binder conf=62*;DNA CAG counter=20*
Cc1nc(SCC(=O)Nc2nccs2)c(C#N)c(C)c1C	-7	33*	4	0	0	.	PG9 bind confirm=44*;PGV04 Ab binding=66*
O=S(=O)(Nc1cc(Sc2ncn[nH]2)c(O)c2ccccc12)c1ccccc1	14*	-4	-13	22	63*	1	MsrA conf=0
C[n+]1c(-c2ccccc2)cc2c(=Cc3ccc([N+](=O)[O-])cc3)c3ccccc3n21	20*	-3	16	11	11*	17*	MsrA conf=0
COc1cc(/C=N/Nc2nc3ccccc3[nH]c2=O)ccc1O	-5	-2	3	0	1	.
O=C(CSc1nc2ccccc2c(=O)[nH]1)c1cccs1	0	2	-41	4	0	.
CS(=O)(=O)c1ccc(N)c(SSc2cc(S(C)(=O)=O)ccc2N)c1	14*	-7	0	4	1	9.8*
COC(=O)C1CN(Cc2ccc(C)cc2)CCS(=O)(=O)N1Cc1cn(Cc2ccccc2)nn1 (centres undefined)	.	.	1	-2	.	.
CNC(=O)N(O)C1N(C)C(=O)N(CC(=O)OC)C1(C)C (centres undefined)	-14	-1	7	-1	-1	.
Cc1ccc(NS(=O)(=O)c2ccc3c(c2)C(=O)c2ccccc2C3=O)c(C)c1	12*	-2	-9	6	10*	5.8*	MsrA conf=32*
O=C1C(Cl)=C(NCc2cccnc2)C(=O)c2ccccc21	12*	-9	11	0	0	6.1*
Cc1ccc(-c2nn(-c3ccccc3)cc2/C=N/NC(=O)c2ccc(Br)o2)cc1	-4	-1	4	5	1	.
CCOc1ccc2[nH]c(=O)c(CN(Cc3cccs3)Cc3nnnn3C(C)(C)CC)cc2c1	-3	0	-12	0	0	.
CC(=O)Nc1ccc(S(=O)(=O)NC2=C(N3CCN(Cc4ccccc4)CC3)C(=O)c3ccccc3C2=O)cc1	8.1*!	-7	21*!	9	1	1	hGIII sPLA2 conf=25*;535nm interf=-6
CC1OC2CC(=O)OC2C2=C1C(=O)c1c(O)cccc1C2=O (centres undefined)	17*	15*	7	4	8.5*	11*	PG9 bind confirm=14*;PGV04 Ab binding=17*;MsrA conf=6.8*
COc1ccccc1OCC(=O)N/N=C/C=C/c1ccc([N+](=O)[O-])o1	10*	-5	-15	36*	1	2	rCAG binder conf=34;DNA CAG counter=17*
CCCCOC(=O)Nc1ccccc1C(=O)N1CCCC1	15*	-1	22*	-6	1	0	hGIII sPLA2 conf=2;535nm interf=-9
N#Cc1ccc(-c2ccco2)nc1SCc1ccccc1	0	-1	4	13	0	.
COC(=O)C1=C(O)/C(=C\c2ccc(CNS(=O)(=O)c3ccccc3)o2)N=C1C	-3	-11	-11	31	2	.
O=S1(=O)c2c(NCc3ccco3)cccc2Oc2ccccc2CN1Cc1cn(Cc2ccccc2C(F)(F)F)nn1	.	.	-7	14	.	.
Cc1ccc(S(=O)(=O)N(CC(=O)Nc2ccccc2C(=O)O)c2ccccc2)cc1	7.8*	-1	-13	41*	2	-3	rCAG binder conf=34;DNA CAG counter=8.4*
O=C(CSc1nc2ncccc2[nH]1)c1cccc([N+](=O)[O-])c1	8.8*	-2	-51	6	0	-2
O=C(OC12CCCN(C1)/C(=C/c1cccc(Cl)c1)C2)c1ccco1 (centres undefined)	.	.	3	5	.	.
S=c1[nH]c2cc(Cl)ccc2s1	12*	-1	24*	-1	1	4.8*	hGIII sPLA2 conf=21*;535nm interf=1
SMILES	bovine MsrA act	PG9 binder	HGIII-sPLA2 inh	rCAG RNA binder	MsrA inhibitor	MsrA act confirm	others
O=C(CN1CCCCC1)Nc1cccc(Br)c1	7.8*	1	3	3	0	-1
CN(C)c1ccc(N=Nc2ccc3ncccc3c2)cc1	-1	-6	10	2	-1	.
O=C(O)c1cc([N+](=O)[O-])ccc1NCc1ccccc1	-9	2	-19	11	3	.
COC(=O)C1CN(Cc2cn(Cc3ccc(OC)cc3)nn2)CCS(=O)(=O)N1Cc1ccc(OC)cc1 (centres undefined)	.	.	10	7	.	.
S=c1[nH]nc2ccc3ccccc3n12	11*	2	26*	0	2	2	hGIII sPLA2 conf=23*;535nm interf=0
CCCN1C(=O)N(C)C(N(O)C(=O)NC)C1(C)C (centres undefined)	14*	-3	1	-1	1	0
Cc1ccc(C)c(-c2nc3ccc(N)cc3[nH]2)c1	-1	-6	9	3	0	.
COC(=O)[C@@]12CCCCC3=C1N(CCC3)C(=O)[C@H]2CC(=O)NCc1ccc(OC)c(OC)c1	.	.	10	0	.	.
O=C(OCc1nnc(-c2ccccc2)o1)c1ccc([N+](=O)[O-])s1	18*	0	6	4	9.3*	24*	MsrA conf=7.2*
CCOC(=O)C1=C(CSc2nc3c(cc2C#N)CN(C)CC3)OC(N)=C(C#N)C1c1ccc(Cl)cc1 (centres undefined)	9.6*	-1	-24	35*	0	-2	rCAG binder conf=19;DNA CAG counter=11*
CC(C)(C)C(=O)OC12CCCN(C1)/C(=C/c1cccc(Cl)c1)C2 (centres undefined)	.	.	0	-2	.	.
O=C(Nc1ccc2c(c1)OCO2)c1cncc(Br)c1	-2	-3	-4	3	0	.
Cn1c(=S)[nH]c2ccccc21	2	0	6	0	-1	.
CC(C)c1ccc(C(=O)Nc2ccc(S(=O)(=O)NC3=NCCCCC3)cc2)cc1	2	-1	-10	3	1	.
